This is an account of results in PubChem BioAssay (EPA / NIEHS).

Test [1] concerns the target Paired box protein Pax-6 (Homo sapiens) (UniProt P26367). In words: ATG_Pax6_CIS: Attagene CIS-FACTORIAL HepG2 Assay for human Paired Box 6 (PAX6) (AID 2282956). The note with it: HepG2 CIS-FACTORIAL PAX6 reporter transcription, RNA readout; actives raise or lower the signal. The method in brief:
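Fluorescent RT-PCR products separated by capillary electrophoresis report PAX6-linked promoter mRNA in HepG2 cells 24 h post-dose. Curves fitted bidirectionally, DMSO as negative control.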

Test [2] is described as follows: ATG_PXRE_CIS: Attagene CIS-FACTORIAL HepG2 Assay for human Pregnane X Receptor Element (PXRE) (AID 2282957). To be noted: HepG2 Attagene CIS-FACTORIAL PXRE reporter, mRNA; actives raise or lower the signal. Put shortly: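 Endogenous transcription factor activity in HepG2 was gauged through induction of reporter mRNA driven by a cis-regulating promoter element, sampled 24 h post-treatment. Activity was fitted in both directions against DMSO negative control.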

The nature of test [3]: ATG_RORE_CIS: Attagene CIS-FACTORIAL HepG2 Assay for human RAR-related Orphan Receptor Element (RORE) (AID 2282959). The note with it: HepG2 Attagene cis-factorial RORE reporter, mRNA; actives raise or lower the signal. Put shortly: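 HepG2 cells carrying transiently transfected cis-regulated reporter units; RORE-driven reporter mRNA quantified 24 h post-dosing by RT-PCR, 6-FAM primer extension, HpaI digestion and capillary electrophoresis. Bidirectional fit versus DMSO.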

The nature of test [4]: ATG_Sox_CIS: Attagene CIS-FACTORIAL HepG2 Assay for human SRY-box transcription factor (SOX) (AID 2282960). To be noted: HepG2 Attagene cis-factorial SOX reporter, mRNA; actives raise or lower the signal. Put shortly:
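HepG2 cells transiently transfected with multiple cis-regulated reporter units, then dosed for 24 h. Reporter mRNA quantified by RT-PCR, fluorescent labelling, HpaI digestion and capillary electrophoresis; bidirectional fit versus DMSO.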

Test [5] has as its target Transcription factor Sp1 (Homo sapiens) (UniProt P08047). Kind of test: ATG_Sp1_CIS: Attagene CIS-FACTORIAL HepG2 Assay for human Specificity Protein 1 (Sp1) (AID 2282961). To be noted: HepG2 Sp1 cis-reporter transcription, actives raise or lower the signal. Put shortly: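 HepG2 cells transiently transfected with multiplexed cis-regulated reporter constructs, chemical exposure 24 h. Reporter mRNA quantified by RT-PCR with capillary electrophoresis; bidirectional fit relative to DMSO.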

In test [6] the target is Signal transducer and activator of transcription 3 (Homo sapiens) (UniProt P40763). In words: ATG_STAT3_CIS: Attagene CIS-FACTORIAL HepG2 Assay for human Signal Transducer and Activator of Transcription 3 (STAT3) (AID 2282963). To be noted: HepG2, Attagene cis-factorial STAT3 reporter transcription; actives raise or lower the signal. Put shortly:
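HepG2, MRTU-transfected, 24 h dosing. RNA → RT → PCR → FAM label → HpaI → CE. Bidirectional fit vs DMSO.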

A short description of test [7]: ATG_TA_CIS: Attagene CIS-FACTORIAL HepG2 Assay for human TA Basal Promoter (AID 2282964). To be noted: HepG2 Attagene CIS-factorial TA basal promoter reporter; actives raise or lower the signal. The method in brief:
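Steps: transfect HepG2 with MRTUs; dose 24 h; isolate RNA, DNase-treat, reverse-transcribe; PCR and FAM-label reporter cDNA; digest with HpaI 2h at 37 C; run capillary electrophoresis. Activity fitted both directions against DMSO.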

A short description of test [8]: ATG_TCF_b_cat_CIS: Attagene CIS-FACTORIAL HepG2 Assay for human T-Cell-Factor with beta-catenin (TCF/b-cat) (AID 2282965). To be noted: HepG2 TCF/beta-catenin cis-reporter transcription, actives raise or lower the signal. Put shortly:
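In this cis-format system, transfected HepG2 cells report endogenous transcription factor activity. Readout after 24 h exposure is reporter transcript abundance from RT-PCR and capillary electrophoresis, analysed for gain or loss of signal versus DMSO.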

A short description of test [9]: ATG_TAL_CIS: Attagene CIS-FACTORIAL HepG2 Assay for human TAL Basal Promoter (AID 2282966).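 Note: background control endpoint measuring basal TAL promoter reporter mRNA not a specific factor.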 The note with it: HepG2 Attagene cis-factorial TAL promoter reporter; actives raise or lower the signal. Put shortly:
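Endogenous transcription-factor activity is sensed in HepG2 cells through transfected cis-promoter reporter constructs. After 24 h dosing, reporter transcripts are quantified by RT-PCR and capillary electrophoresis. Gain or loss of signal is fitted relative to DMSO.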

Test [10] in a line: ATG_TGFb_CIS: Attagene CIS-FACTORIAL HepG2 Assay for human Transforming Growth Factor (TGF) (AID 2282967). The note with it: HepG2 Attagene CIS TGFb reporter, mRNA transcription; actives raise or lower the signal. Put shortly: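 Cells were dosed for 24 hours, after which total RNA was reverse-transcribed and reporter sequences amplified, labeled and sized by capillary electrophoresis. Activity was fitted in both directions against DMSO.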

Test [11] in a line: ATG_VDRE_CIS: Attagene CIS-FACTORIAL HepG2 Assay for human Vitamin D Receptor Element (VDRE) (AID 2282968). To be noted: HepG2 VDRE cis-reporter transcription, actives raise or lower the signal. The method in brief: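 Steps: transfect HepG2 with multiple reporter transcription units; dose chemicals 24 h; isolate RNA; RT-PCR; label with 6-FAM primer extension; HpaI digest; capillary electrophoresis. Curves fitted both directions against DMSO.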

Test [12] deals with Estrogen receptor (Homo sapiens) (UniProt P03372). Kind of test: ATG_ERa_TRANS: Attagene TRANS-FACTORIAL HepG2 Assay for human Estrogen Receptor alpha (ERa) (AID 2282970; active = hit-call score of the fitted dose curve at least 0.9, where 1 is the maximum). To be noted: HepG2 Attagene TRANS ERa GAL4 reporter, mRNA. The method in brief:
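Transfected HepG2 cells carrying GAL4-UAS-driven reporter units were dosed for 24 hours. Total RNA was reverse-transcribed, reporter sequences PCR-amplified, FAM-labelled, HpaI-digested and resolved by capillary electrophoresis. Increases over DMSO control defined activity.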

The target in test [13] is X-box-binding protein 1 (Homo sapiens) (UniProt P17861). Kind of test: ATG_Xbp1_CIS: Attagene CIS-FACTORIAL HepG2 Assay for human X-box Binding Protein 1 (XBP1) (AID 2282972). The note with it: HepG2 XBP1 cis-element reporter, Attagene multiplex; actives raise or lower the signal. The method in brief:
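Multiplexed cis-reporter readout in transfected HepG2 liver cells. Exposure lasted 24 hours. Activity in either direction was fitted against DMSO as negative control and baseline.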

The nature of test [14]: ATG_M_19_TRANS: Attagene TRANS-FACTORIAL HepG2 Assay for M19 Transcription Factor (Internal Marker) (AID 2282974; active = hit-call score of the fitted dose curve at least 0.9, where 1 is the maximum). To be noted: HepG2 Attagene TRANS-FACTORIAL M19 internal marker reporter. The method in brief: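 HepG2 transiently transfected with GAL4-UAS multiplex reporter constructs, exposed 24 h; reporter RNA quantified by RT-PCR, 6-FAM labeling, HpaI digestion and capillary electrophoresis; internal background marker fitted upward versus DMSO.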

A short description of test [15]: ATG_SREBP_CIS: Attagene CIS-FACTORIAL HepG2 Assay for human Sterol Regulatory Element Binding (SREBP) (AID 2282962). To be noted: HepG2 Attagene cis-factorial SREBP reporter, mRNA; actives raise or lower the signal. The method in brief:
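Endogenous factor activity is measured in HepG2 through multiplexed reporter units under cis-element control. Following a 24 h incubation, reporter transcripts are reverse-transcribed, PCR-amplified and sized by capillary electrophoresis; activity is fitted in both directions relative to DMSO.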

Test [16] is described as follows: ATG_PPRE_CIS: Attagene CIS-FACTORIAL HepG2 Assay for human Peroxisome Proliferator-activated Response Element (PPRE) (AID 2282958). To be noted: HepG2 PPRE cis-element reporter, Attagene transcription factor profiling; actives raise or lower the signal. The method in brief: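 HepG2 cells are transiently transfected with multiplexed cis-promoter reporter units to report endogenous PPAR activity. After 24 h dosing, reporter mRNA is read by RT-PCR and capillary electrophoresis. Fitting is bidirectional against DMSO.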

Test [17] is described as follows: ATG_GAL4_TRANS: Attagene TRANS-FACTORIAL HepG2 Assay for GAL4 (Internal Marker) (AID 2282976; active = hit-call score of the fitted dose curve at least 0.9, where 1 is the maximum). To be noted: HepG2 Attagene TRANS GAL4 internal marker reporter. The method in brief: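 Fluorescence from capillary electrophoresis of labelled RT-PCR products quantifies reporter mRNA induction after 24 h dosing of HepG2 cells carrying transfected GAL4-UAS reporter transcription units. Vehicle DMSO serves as baseline.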

Records with an inconclusive call do not appear. Calls of active or inactive are those of the source. Rule for the calls, unless noted: active = hit-call score of the fitted dose curve at least 0.9, where 1 is the maximum; inactive = score below 0.9.

Chain of Paired box protein Pax-6 (Homo sapiens) (P26367 whole entry, looked up): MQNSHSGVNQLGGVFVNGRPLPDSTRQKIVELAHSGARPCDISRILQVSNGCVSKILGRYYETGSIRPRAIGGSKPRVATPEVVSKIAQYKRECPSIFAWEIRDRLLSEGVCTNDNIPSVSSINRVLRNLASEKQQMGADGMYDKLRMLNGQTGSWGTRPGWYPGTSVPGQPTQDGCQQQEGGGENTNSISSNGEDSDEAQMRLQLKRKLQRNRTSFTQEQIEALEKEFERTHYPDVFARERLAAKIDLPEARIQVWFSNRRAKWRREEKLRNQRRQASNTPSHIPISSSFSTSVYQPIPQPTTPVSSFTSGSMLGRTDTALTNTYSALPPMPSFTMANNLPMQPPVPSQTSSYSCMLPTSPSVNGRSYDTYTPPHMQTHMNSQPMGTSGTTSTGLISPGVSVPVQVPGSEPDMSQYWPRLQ
Chain of X-box-binding protein 1 (Homo sapiens) (P17861 whole entry, looked up): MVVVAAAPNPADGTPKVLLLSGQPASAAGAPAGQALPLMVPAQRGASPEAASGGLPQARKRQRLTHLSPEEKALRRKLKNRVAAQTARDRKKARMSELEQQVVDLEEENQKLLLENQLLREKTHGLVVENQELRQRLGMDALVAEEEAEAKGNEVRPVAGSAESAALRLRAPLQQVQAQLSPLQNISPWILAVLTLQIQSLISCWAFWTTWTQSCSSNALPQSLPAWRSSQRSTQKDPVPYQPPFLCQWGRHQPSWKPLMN
Chain of Transcription factor Sp1 (Homo sapiens) (P08047 whole entry, looked up): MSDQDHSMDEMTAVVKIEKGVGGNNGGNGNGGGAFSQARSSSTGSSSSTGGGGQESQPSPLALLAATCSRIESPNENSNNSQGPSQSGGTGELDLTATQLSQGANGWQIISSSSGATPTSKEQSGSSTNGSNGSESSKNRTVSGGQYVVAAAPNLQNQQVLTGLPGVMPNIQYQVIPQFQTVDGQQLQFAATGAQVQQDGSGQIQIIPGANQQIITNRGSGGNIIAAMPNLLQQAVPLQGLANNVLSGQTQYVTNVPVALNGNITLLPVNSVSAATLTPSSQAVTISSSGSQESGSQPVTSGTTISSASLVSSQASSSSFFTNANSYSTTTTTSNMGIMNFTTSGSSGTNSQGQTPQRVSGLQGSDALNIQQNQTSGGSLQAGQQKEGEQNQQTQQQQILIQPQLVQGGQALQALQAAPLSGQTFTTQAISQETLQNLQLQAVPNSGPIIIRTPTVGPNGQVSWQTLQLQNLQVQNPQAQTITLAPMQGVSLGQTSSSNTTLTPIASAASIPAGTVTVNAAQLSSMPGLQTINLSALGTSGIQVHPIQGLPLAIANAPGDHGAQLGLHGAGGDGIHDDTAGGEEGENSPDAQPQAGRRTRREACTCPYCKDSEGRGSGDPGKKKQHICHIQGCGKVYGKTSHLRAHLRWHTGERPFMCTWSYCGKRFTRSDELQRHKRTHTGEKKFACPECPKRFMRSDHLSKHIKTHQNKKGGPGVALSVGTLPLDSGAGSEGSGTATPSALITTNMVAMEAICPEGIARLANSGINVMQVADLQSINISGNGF
Chain of Estrogen receptor (Homo sapiens) (P03372 whole entry, looked up, the tested form may be a part): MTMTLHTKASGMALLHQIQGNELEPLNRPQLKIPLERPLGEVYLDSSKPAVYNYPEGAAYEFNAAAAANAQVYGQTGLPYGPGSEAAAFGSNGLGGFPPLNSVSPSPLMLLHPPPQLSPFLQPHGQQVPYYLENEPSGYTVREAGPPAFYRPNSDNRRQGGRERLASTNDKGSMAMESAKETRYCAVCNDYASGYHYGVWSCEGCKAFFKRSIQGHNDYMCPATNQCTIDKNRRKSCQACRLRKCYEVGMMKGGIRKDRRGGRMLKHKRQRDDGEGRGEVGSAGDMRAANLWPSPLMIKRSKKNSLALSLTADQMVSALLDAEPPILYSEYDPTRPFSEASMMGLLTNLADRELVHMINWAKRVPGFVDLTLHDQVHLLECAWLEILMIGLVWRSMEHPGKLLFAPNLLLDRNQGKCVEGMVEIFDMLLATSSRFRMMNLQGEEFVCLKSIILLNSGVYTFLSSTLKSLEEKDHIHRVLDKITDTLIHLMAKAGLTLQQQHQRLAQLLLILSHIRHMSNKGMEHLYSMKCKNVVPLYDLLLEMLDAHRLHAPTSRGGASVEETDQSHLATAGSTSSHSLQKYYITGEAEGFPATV
Chain of Signal transducer and activator of transcription 3 (Homo sapiens) (P40763 whole entry, looked up): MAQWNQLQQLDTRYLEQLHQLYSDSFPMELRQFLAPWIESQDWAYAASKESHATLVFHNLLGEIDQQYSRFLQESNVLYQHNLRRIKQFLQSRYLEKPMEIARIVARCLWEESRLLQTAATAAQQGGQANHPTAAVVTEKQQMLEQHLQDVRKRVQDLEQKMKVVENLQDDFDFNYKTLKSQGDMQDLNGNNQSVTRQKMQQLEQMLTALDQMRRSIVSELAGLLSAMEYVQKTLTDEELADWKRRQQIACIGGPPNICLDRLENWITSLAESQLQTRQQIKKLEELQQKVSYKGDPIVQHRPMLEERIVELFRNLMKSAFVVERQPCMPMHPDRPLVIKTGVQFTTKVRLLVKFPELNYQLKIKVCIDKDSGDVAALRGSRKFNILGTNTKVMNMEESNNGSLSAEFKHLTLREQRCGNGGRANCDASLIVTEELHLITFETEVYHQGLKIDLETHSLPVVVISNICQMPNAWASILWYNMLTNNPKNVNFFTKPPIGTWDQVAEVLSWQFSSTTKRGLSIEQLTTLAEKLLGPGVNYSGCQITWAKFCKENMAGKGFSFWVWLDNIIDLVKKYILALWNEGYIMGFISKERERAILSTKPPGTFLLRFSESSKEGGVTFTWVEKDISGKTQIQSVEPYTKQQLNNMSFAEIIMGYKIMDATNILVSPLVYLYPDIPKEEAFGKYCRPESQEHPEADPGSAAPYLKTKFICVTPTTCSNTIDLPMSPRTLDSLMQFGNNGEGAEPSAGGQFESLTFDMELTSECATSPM

The term AC50 denotes the concentration at which the activity in the assay is half-maximal. Turning to `O=C(OCc1ccccc1)c1ccccc1O`, the compound was called inactive in [1], in test [3], in test [4], in test [5], in test [6] and in test [7]. The compound was classed as inactive in test [8], in test [9], in test [10], in [11], in [13] and in test [14]. Further, the values for the AC50 in test [2] and in [12] were 77.9 µM (active) and 43 µM (active), respectively.
Regarding `CC1=CCC(C(C)C)=CC1`, the call in test [1], in test [2], in [4], in test [5], in test [15] and in test [6] was inactive. Besides, the compound was classed as inactive in [7], in test [8], in test [9], in test [13] and in [14].
As for `CC1=CCC(C(C)(C)O)CC1` (stereo not drawn), the result in test [1], in test [16], in test [4], in test [15], in test [6] and in test [7] was inactive. Besides, the call in test [8], in [9], in test [10], in test [11], in test [12] and in [13] was inactive. Further, the compound was called inactive in test [14].
For the compound `CCCCOCCOCCO`, the call in test [1], in [2], in test [3], in test [4], in test [5] and in test [15] was inactive. Besides, the compound was called inactive in test [7], in [9], in [10], in [11], in test [12] and in test [13]. Moreover, the compound was classed as inactive in test [14] and in test [17].
`C=CC(=O)OCCCCCC`: the compound was classed as inactive in [1], in test [4], in [5], in test [15], in [6] and in test [7]. The call in [8], in [9], in test [10], in test [13], in [14] and in test [17] was inactive. Besides, in test [2], the AC50 was 59.6 µM (active).
With `c1coc(CNc2ncnc3nc[nH]c23)c1`, the result in test [1], in test [16], in [3], in [4], in test [5] and in [15] was inactive. Besides, the result in test [6], in test [7], in test [8], in [9], in [10] and in test [11] was inactive. The result in test [12] and in test [13] was inactive.
`CC1(C)CC(=O)CC(C)(C)N1`: the compound was called inactive in test [1], in [16], in test [3], in [4], in test [15] and in test [6]. Also, the compound was classed as inactive in [7], in test [9], in test [10], in [11], in [13] and in test [17].
Take `[Cu+]`: the outcome in test [1], in test [2], in [4], in [5], in [15] and in test [6] was inactive. Further, the result in [7], in test [8], in test [9], in test [10], in test [12] and in [13] was inactive. Moreover, the compound was called inactive in [14].
Turning to `c1ccc(Cc2ccccc2)cc1`, the result in test [1], in [2], in test [3], in test [4], in test [5] and in [15] was inactive. For the same compound, the compound was called inactive in [7], in [9], in test [11], in test [12], in test [13] and in test [14]. Also, the compound was called inactive in [17].
Regarding `O=C1OC2(c3ccc(O)cc3Oc3cc(O)ccc32)c2ccccc21`, the call in test [1], in [16], in test [3], in [4], in test [5] and in [6] was inactive. In addition, the result in [7], in test [8], in test [9], in [10], in test [11] and in test [13] was inactive. Also, in [14], the outcome was inactive. Besides, the concentration at half-maximal activity (AC50) in [12] was 27.7 µM (active).
As for `CC(=O)CC(=O)N(C)C`, the call in [1], in test [2], in test [3], in [4], in test [5] and in test [6] was inactive. Besides, the call in [7], in test [9], in [10], in [11], in test [13] and in test [17] was inactive.
